In assay [1] the target is Muscarinic acetylcholine receptor M1 (Homo sapiens) (UniProt P11229). Kind of assay: Cholinergic receptor muscarinic 1 (CHRM1) small molecule agonists, cell-based qHTS assay (AID 1963589). Note: nearly all actives have a fitted effect of over 35% in size. A digest of the protocol: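 Homogeneous fluorescence calcium flux, agonist mode. Human M1-expressing CHO cells; compound dosed at 15 concentrations, three independent runs; signal sampled every 1 sec.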
Background: In qHTS, concentration-response curves come from the screen itself.

Assay [2] can be described thus: Nuclear factor erythroid 2-related factor 2/antioxidant responsive element (Nrf2/ARE) small molecule agonists: qHTS cell viability counter screen in human keratinocytes (AID 1919968; active = well fitted curve in the direction sought with a large enough effect in the repeat runs; an effect the other way counts as inactive or inconclusive; note: nearly all actives have a fitted effect of over 55% in size). A digest of the protocol:
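Cells of the KeratinoSens line were plated at 1,500 per well and left for 5 h before compound transfer from DMSO stocks. After a 23 h incubation (37 C, 5% CO2), CellTiter-Fluor was added. Signal was taken as fluorescence intensity 1 h later.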

A short description of assay [3]: Nuclear factor erythroid 2-related factor 2/antioxidant responsive element (Nrf2/ARE) small molecule agonists: luciferase reporter gene qHTS assay in human keratinocytes (AID 1919969; note: nearly all actives have a fitted effect of over 35% in size; note: potency is the fitted concentration of half-maximal effect). (Reporter assays use an easily measured gene product as a stand-in for the process of interest.)
The target of assay [4] is Gonadotropin-releasing hormone receptor (Homo sapiens) (UniProt P30968). Kind of assay: Human gonadotropin-releasing hormone receptor (GnRHR) small molecule agonists, calcium flux assay in GnRHR-HEK293 cells (AID 1920063). Note: nearly all actives have a fitted effect of over 35% in size. A digest of the protocol:
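Compounds dissolved in DMSO are pin-transferred onto dye-loaded GnRHR-HEK293 cells, which were seeded 18 h before at 37 C/5% CO2. Calcium signal is read as fluorescence intensity at 1 s intervals for 3 min.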

For assay [5], the target named is KiSS-1 receptor (Homo sapiens) (UniProt Q969F8). Kind of assay: Human kisspeptin (KISS1R) small molecule agonists, calcium flux assay in KISS1R-HEK293 cells (AID 1920064; active = well fitted curve in the direction sought with a large enough effect in the repeat runs; an effect the other way counts as inactive or inconclusive). The method in brief:
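Cell line: HEK293, stable human KISS1R. Dye loading 1 h at 37 C after 18 h culture. Read: kinetic fluorescence, 480/540 nm, 3 min at 1 s intervals.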

Assay [6] can be described thus: G protein-coupled receptor (GPCR) small molecule agonists, calcium flux assay: HEK293 wild type cell line counter screen (AID 1920065). A digest of the protocol:
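Tox21 10K compounds, 15 concentrations each in triplicate, pin-transferred in DMSO onto dye-loaded cells; kinetic read at 480/540 nm for 3 min, 1 s intervals.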

A short description of assay [7]: p53 small molecule agonists, cell-based qHTS assay with human liver microsomes (AID 1963577). The method in brief: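 p53RE-bla reporter cells were pre-incubated 5 h at 37 C, then treated with compounds plus human liver microsomes (0.5 mg/mL final) and NADPH (0.5 mg/mL final) for 16 h at 37 C. Beta-lactamase activity was read by LiveBLAzer fluorescence after 2 h at room temperature.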

The nature of assay [8]: p53 small molecule agonists, cell-based qHTS assay with rat liver microsomes (AID 1963578). The method in brief: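 p53RE-bla cells were exposed to compounds together with rat liver microsomes (0.5 mg/mL final) and NADPH (0.5 mg/mL final) for 16 h at 37 C, then read by LiveBLAzer beta-lactamase fluorescence after 2 h at room temperature.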
The nature of assay [9]: p53 small molecule agonists, cell-based qHTS assay with human liver microsomes: qHTS cell viability counter screen (AID 1963579). Note: nearly all actives have a fitted effect of over 45% in size. A digest of the protocol: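 p53RE-bla cells (4,000/well) were pre-incubated 5 h at 37 C, then given compounds in DMSO plus human liver microsomes (0.5 mg/mL final) and NADPH (0.5 mg/mL final) for 16 h at 37 C. Viability was read by CellTiter-Glo luminescence.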

A short description of assay [10]: p53 small molecule agonists, cell-based qHTS assay with rat liver microsomes: qHTS cell viability counter screen (AID 1963580). Note: nearly all actives have a fitted effect of over 45% in size. A digest of the protocol:
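After the beta-lactamase ratio was read, CellTiter-Glo was added to the same wells and luminescence measured at 30 min; cells had been treated 16 h at 37 C with compounds, rat liver microsomes and NADPH (0.5 mg/mL final each).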

Assay [11] in a line: p53 small molecule agonists, cell-based qHTS assay: qHTS cell viability counter screen (AID 1963581). Note: nearly all actives have a fitted effect of over 45% in size. The method in brief: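 ATP content measured by luminescence in HCT-116 p53RE-bla cells treated 16 h at 37 C, same wells as the reporter screen.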
In assay [12] the target is Beta-2 adrenergic receptor (Homo sapiens) (UniProt P07550). Kind of assay: Adrenergic beta2 receptor (ADRB2) small molecule antagonists, cell-based qHTS assay (AID 1963592). Note: series mostly up to about 92 µM; nearly all actives have a fitted effect of over 50% in size. The method in brief: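 Assay format: CHO-ADRB2 cells, 18-20hr seeding at 37C/5% CO2, then compound plus 1nM isoproterenol agonist mix for 0.5hr RT. Homogeneous time-resolved fluorescence cAMP detection after 1hr, expressed as 665/615 nm ratio.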
Chain of Beta-2 adrenergic receptor (Homo sapiens) (P07550 whole entry, looked up): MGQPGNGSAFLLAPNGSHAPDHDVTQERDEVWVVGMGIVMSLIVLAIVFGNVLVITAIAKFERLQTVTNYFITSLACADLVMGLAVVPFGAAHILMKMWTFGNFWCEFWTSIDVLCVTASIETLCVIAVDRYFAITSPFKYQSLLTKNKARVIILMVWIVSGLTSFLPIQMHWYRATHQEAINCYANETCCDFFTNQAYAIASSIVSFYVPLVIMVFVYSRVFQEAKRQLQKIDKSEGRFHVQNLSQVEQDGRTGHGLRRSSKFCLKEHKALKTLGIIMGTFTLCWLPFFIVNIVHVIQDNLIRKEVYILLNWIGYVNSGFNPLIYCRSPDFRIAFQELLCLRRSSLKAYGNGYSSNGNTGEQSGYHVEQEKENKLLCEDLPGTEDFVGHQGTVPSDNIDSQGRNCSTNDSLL

Assay [13] has as its target D(2) dopamine receptor (Homo sapiens) (UniProt P14416). Kind of assay: Dopamine D2 receptor (DRD2) small molecule agonists, cell-based qHTS assay (AID 1963594). Note: nearly all actives have a fitted effect of over 35% in size. The method in brief:
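HEK293 cells stably expressing human DRD2, pre-treated with PDE inhibitor Ro20-1724 (0.1 mM final) and compound 10 min at room temperature, then stimulated with NKH477 (200nM […]) for 30 min. cAMP read by HTRF (665/620 nm).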

The target is the same in assay [14]. Kind of assay: Dopamine D2 receptor (DRD2) small molecule antagonists, cell-based qHTS assay (AID 1963595; active = well fitted inhibition curve with a large enough effect in the signal ratio in the repeat runs, with a control signal flat; the % refers to the signal ratio). The method in brief: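 HEK293 cells stably expressing DRD2, preincubated with 0.1 mM Ro20-1724 and compounds 10 min, were stimulated with 200 nM NKH477 plus 12 nM quinpirole for 30 min at room temperature; cAMP measured by HTRF (665/620 nm).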
In assay [15] the target is 5-hydroxytryptamine receptor 2A (Homo sapiens) (UniProt P28223). Kind of assay: 5-hydroxytryptamine receptor 2A (HTR2A) small molecule agonists, cell-based qHTS assay (AID 1963587). Note: nearly all actives have a fitted effect of over 30% in size. The method in brief:
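CHO cells stably expressing human HTR2A, plated 18 h, loaded with calcium dye 1 h at 37 C. Agonist mode: compounds added and intracellular calcium fluorescence recorded kinetically for 2 min at 1 sec intervals.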

Assay [16] concerns the target Muscarinic acetylcholine receptor M1 (Homo sapiens) (UniProt P11229). Kind of assay: Cholinergic receptor muscarinic 1 (CHRM1) small molecule antagonists, cell-based qHTS assay (AID 1963588). Note: nearly all actives have a fitted effect of over 40% in size. The method in brief:
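Compounds were tested at 15 concentrations in three independent runs. Dye-loaded CHRM1-CHO cells were exposed 5 min at room temperature before stimulation by acetylcholine added at 50nM. Intracellular calcium was read kinetically on FDSS for 3 min.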

Assay [17] in a line: cAMP Responsive Elements (CRE) small molecule agonists, cell-based qHTS assay (AID 1963590). A digest of the protocol:
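HEK 293T cells stably bearing CRE-bla were plated at 2,000 cells per well and rested 18 h. Compounds, positive controls or DMSO were added for 3 h at 37 C. LiveBLAzer B/G substrate was then loaded for 2 h at room temperature.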

Assay [18] in a line: cAMP Responsive Elements (CRE) small molecule antagonists, cell-based qHTS assay (AID 1963591; active = well fitted inhibition curve with a large enough effect in the signal ratio in the repeat runs, not every such curve was filed as active; the % refers to the signal ratio). A digest of the protocol:
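First, CRE-bla HEK293T cells settled 18 h at 37 C. Next, compound and 0.25 uM final NKH477 were applied for 3 h. Last, LiveBLAzer B/G substrate was loaded for 2 h at room temperature.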

In assay [19] the target is 5-hydroxytryptamine receptor 2A (Homo sapiens) (UniProt P28223). Kind of assay: 5-hydroxytryptamine receptor 2A (HTR2A) small molecule antagonists, cell-based qHTS assay (AID 1963586). Note: nearly all actives have a fitted effect of over 45% in size. The method in brief: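 CHO cells stably expressing human HTR2A were plated for 18 h at 37 C, then loaded with calcium dye for 1 h. Compounds were preincubated 5 min at room temperature before DOI (4 nM solution) was added. Kinetic fluorescence was read for 3 min.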
Chain of 5-hydroxytryptamine receptor 2A (Homo sapiens) (P28223 whole entry, looked up): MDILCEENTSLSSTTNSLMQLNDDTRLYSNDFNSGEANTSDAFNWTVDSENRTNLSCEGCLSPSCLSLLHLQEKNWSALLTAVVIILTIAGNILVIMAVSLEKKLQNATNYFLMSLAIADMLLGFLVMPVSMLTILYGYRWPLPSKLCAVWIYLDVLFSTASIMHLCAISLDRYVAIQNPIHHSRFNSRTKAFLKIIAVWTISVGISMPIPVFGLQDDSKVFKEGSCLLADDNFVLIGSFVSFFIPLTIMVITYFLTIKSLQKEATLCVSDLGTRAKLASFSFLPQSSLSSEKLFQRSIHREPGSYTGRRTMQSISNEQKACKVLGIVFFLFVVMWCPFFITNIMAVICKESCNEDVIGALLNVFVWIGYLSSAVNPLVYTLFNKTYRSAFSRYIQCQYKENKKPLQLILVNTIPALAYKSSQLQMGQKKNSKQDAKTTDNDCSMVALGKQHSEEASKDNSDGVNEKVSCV

A short description of assay [20]: p53 small molecule agonists, cell-based qHTS assay (AID 1963582; active = well fitted activation curve with a large enough effect in the signal ratio in the repeat runs, not every such curve was filed as active; the % refers to the signal ratio). The method in brief:
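16 h compound exposure (37 C) of p53 response element–bla cells, preceded by 5 h recovery at 37 C/5% CO2; read-out via LiveBLAzer B/G FRET substrate, 2 h RT, fluorescence intensity.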

Several values for one entry are separate records, joined by “and”; a condition that tells them apart may be missing. Identical values can stand only once. Inconclusive results are not listed. More than one record can exist for a structure, and the calls need not agree. Activity calls are given as the source filed them. Unless noted, calls come from the whole dose curve.
% is set by controls: 0 for no effect and ±100 for the full control effect.

Chain of KiSS-1 receptor (Homo sapiens) (Q969F8 whole entry, looked up): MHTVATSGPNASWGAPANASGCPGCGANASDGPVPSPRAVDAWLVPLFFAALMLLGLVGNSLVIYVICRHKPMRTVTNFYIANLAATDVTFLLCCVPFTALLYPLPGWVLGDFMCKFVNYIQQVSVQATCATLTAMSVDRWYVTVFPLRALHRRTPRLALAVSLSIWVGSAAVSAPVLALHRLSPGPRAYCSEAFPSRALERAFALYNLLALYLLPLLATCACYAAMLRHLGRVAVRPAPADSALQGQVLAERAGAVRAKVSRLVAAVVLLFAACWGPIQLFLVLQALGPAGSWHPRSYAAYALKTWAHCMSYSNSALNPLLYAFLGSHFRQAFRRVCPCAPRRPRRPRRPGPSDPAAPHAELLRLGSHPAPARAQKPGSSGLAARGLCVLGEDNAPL
Chain of D(2) dopamine receptor (Homo sapiens) (P14416 whole entry, looked up): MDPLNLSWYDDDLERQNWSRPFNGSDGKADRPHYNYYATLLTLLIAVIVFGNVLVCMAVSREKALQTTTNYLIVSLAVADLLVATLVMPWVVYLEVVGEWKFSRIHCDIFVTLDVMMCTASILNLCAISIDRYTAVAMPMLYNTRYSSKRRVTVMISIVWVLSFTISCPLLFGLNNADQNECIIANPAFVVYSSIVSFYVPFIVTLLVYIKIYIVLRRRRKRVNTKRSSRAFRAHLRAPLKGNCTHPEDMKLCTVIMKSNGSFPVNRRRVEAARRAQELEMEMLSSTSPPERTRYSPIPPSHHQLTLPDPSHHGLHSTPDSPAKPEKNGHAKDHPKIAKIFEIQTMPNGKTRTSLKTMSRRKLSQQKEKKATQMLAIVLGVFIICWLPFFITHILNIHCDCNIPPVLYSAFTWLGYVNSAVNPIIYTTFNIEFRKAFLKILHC
Chain of Muscarinic acetylcholine receptor M1 (Homo sapiens) (P11229 whole entry, looked up): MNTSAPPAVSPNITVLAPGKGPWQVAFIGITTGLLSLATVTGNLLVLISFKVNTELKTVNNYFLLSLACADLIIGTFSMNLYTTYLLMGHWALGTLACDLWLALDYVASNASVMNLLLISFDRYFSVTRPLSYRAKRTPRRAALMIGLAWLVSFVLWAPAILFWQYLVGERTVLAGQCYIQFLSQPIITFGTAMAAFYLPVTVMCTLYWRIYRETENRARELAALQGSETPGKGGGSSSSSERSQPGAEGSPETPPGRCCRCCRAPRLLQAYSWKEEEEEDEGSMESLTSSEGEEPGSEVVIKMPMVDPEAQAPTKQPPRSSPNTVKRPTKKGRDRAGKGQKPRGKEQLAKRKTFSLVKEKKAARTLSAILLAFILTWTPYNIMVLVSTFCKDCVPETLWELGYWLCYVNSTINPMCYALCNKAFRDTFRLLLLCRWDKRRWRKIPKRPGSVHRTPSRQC
Chain of Gonadotropin-releasing hormone receptor (Homo sapiens) (P30968 whole entry, looked up): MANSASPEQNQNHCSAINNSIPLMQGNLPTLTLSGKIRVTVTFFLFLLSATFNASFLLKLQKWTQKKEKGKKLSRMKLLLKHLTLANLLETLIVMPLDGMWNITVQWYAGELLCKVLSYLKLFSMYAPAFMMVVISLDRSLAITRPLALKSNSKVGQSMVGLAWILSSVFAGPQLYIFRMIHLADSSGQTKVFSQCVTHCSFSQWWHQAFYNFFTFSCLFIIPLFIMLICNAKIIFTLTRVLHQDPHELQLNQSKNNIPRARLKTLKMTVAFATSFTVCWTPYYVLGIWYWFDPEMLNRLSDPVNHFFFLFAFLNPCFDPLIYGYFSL

Take `CCCCCCc1ccc(O)cc1O`: the Potency result in [1] is “inactive”.

`COc1ccc2c(c1)c(CC(=O)O)c(C)n2C(=O)c1ccc(Cl)cc1`: the Potency entry in assay [2], in assay [3], in [4], in assay [5], in assay [6] and in assay [7] was “inactive” throughout. Besides, the Potency result in assay [8], in assay [9], in assay [10], in assay [11], in [12] and in assay [13] was “inactive” in each case. For the same compound, in assay [14], the Potency entry was “inactive”.

Take `Cc1ccccc1C=O`: the Potency result in assay [2], in assay [3], in [4], in assay [5], in [6] and in assay [7] was “inactive” each time. For the same compound, the Potency result in assay [8], in [9], in assay [10], in assay [11], in assay [15] and in [16] was “inactive” throughout. Besides, the Potency entry in [17], in [18], in assay [13] and in [14] was “inactive” throughout.

As for `C[C@]12CC[C@@H]3c4ccc(O)cc4CC[C@H]3[C@@H]1CC[C@H]2O`, the Potency entry in [2], in [3], in [4], in [5], in assay [6] and in assay [7] was “inactive” throughout. The Potency entry in assay [8], in assay [9], in assay [10], in assay [11], in [17] and in assay [18] was “inactive” each time. Besides, the Potency entry in assay [12], in assay [13] and in assay [14] was “inactive” each time.

For the compound `O=C1O[C@H]([C@@H](O)CO)C(O)=C1O`, the Potency result in assay [2], in [4], in assay [5], in assay [6], in [7] and in assay [8] was “inactive” in each case. The Potency result in [9], in assay [10], in assay [11], in assay [17], in [18] and in [12] was “inactive” in each case. For the same compound, the Potency result in assay [13] and in assay [14] was “inactive” throughout. In addition, the Potency result in assay [3] is “inactive and 61.1 µM (active)”.

For the compound `CCCCC/C=C\C/C=C\CCCCCCCC(=O)O`, the Potency result in assay [2], in [4], in [5], in [6], in [7] and in assay [8] was “inactive” each time. Also, the Potency result in assay [9], in [10], in assay [11], in assay [19], in assay [15] and in assay [16] was “inactive” throughout. In addition, the Potency result in assay [12], in assay [13] and in assay [14] was “inactive” in each case. Further, the Potency in assay [3] was 60.1 µM (active) and 68.6 µM (active).

In the case of `O=C(O)c1cn(-c2ccc(F)cc2)c2cc(N3CCNCC3)c(F)cc2c1=O`, the Potency result in assay [2], in assay [3], in [4], in [5], in assay [6] and in assay [7] was “inactive” each time. For the same compound, the Potency result in [8], in assay [9], in assay [10], in assay [11], in assay [20] and in assay [14] was “inactive” each time. The activity change, negative = inhibition in assay [12] is 3.86% [at 19 µM] (inactive).

As for `COC(=O)C(C)Oc1ccc(Oc2ncc(C(F)(F)F)cc2Cl)cc1` (stereo not given), the Potency entry in assay [2], in assay [3], in [4], in assay [5], in [6] and in [7] was “inactive” each time. Besides, the Potency result in assay [8], in [9], in [10], in assay [11], in assay [19] and in [15] was “inactive” throughout. The Potency entry in assay [16], in [17], in [18], in assay [12], in assay [13] and in assay [14] was “inactive” throughout.

In the case of `CCCCCC/C=C/CCCCCCCC(=O)O`, the Potency entry in [2], in assay [3], in [4], in [5], in assay [6] and in assay [7] was “inactive” in each case. Also, the Potency result in assay [8], in assay [9], in [10], in [11], in assay [19] and in assay [15] was “inactive” in each case. In addition, the Potency result in assay [16], in assay [1], in assay [17], in [12], in [13] and in assay [14] was “inactive” throughout.

Source of the values: PubChem BioAssay (Tox21).
